# Test results reported in PubChem BioAssay (NCATS).
# Records with an inconclusive call do not appear. A call without a number means that no potency is given here. Values without a mark were called inactive. Active and inactive are the calls of the source. Calls come from the whole dose curve; as a rule, active = well fitted curve in the direction sought with a large enough effect; inconclusive = small, poorly fitted or top-dose-only effect, or another doubt; inactive = no such curve, though single readings can be large; an effect the other way counts as inactive or inconclusive.
# What was measured:
# C33A = assay: Primary qHTS to identify gynecologic anti-cancer compounds using libraries of approved drugs and bioactive compounds (AID 1345084); conditions: Gynecologic cancer cell panel viability, ATPlite luminescence, 48 h; series mostly up to 57.5 µM; note: nearly all actives have a fitted effect of over 55% in size; note: potency is the fitted concentration of half-maximal effect
# Method in brief: (§1)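 48 h compound exposure at 37 C, 5% CO2; five-point qHTS. ATPlite luminescence readout of cell ATP.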
# CAOV3 = assay: as above; conditions: Gynecologic cancer cell panel viability, ATPlite luminescence, 48 h; series mostly up to 57.5 µM
# Method in brief: as §1
# CASKI = assay: as above; conditions: Gynecologic cancer cell panel viability, ATPlite luminescence, 48 h; series mostly up to 57.5 µM
# Method in brief: as §1
# Es-2 = assay: as above; conditions: Gynecologic cancer cell panel viability, ATPlite luminescence, 48 h; series mostly up to 57.5 µM
# Method in brief: as §1
# HeLa = assay: as above; conditions: Gynecologic cancer cell panel viability, ATPlite luminescence, 48 h; series mostly up to 57.5 µM
# Method in brief: as §1
# NIH3T3 = assay: qHTS assay to identify novel small-molecules to repurpose for Merkel cell carcinoma treatment (AID 1296009); conditions: MCC and control cell lines, CellTiter-Glo viability, 72 h; at 44.8 µM (top of the series) unless noted; note: nearly all actives have a fitted effect of over 60% in size
# Method in brief: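 Cells were treated for 72 hr at 37 degree celsius with compounds in 8- or 11-point dose response. Viability was read by CellTiter-Glo luminescence, normalized to no-cell (cytotoxicity) and DMSO controls.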
compound,measurement,setting,value
O=C1C[C@@H]2OCC=C3CN4CC[C@]56c7ccccc7N1[C@H]5[C@H]2[C@H]3C[C@H]46,Potency,C33A,inactive
same,Potency,CAOV3,inactive
same,Potency,CASKI,inactive
same,Potency,Es-2,inactive
same,Potency,HeLa,inactive
CCCCCCn1c(=O)c(C(=O)Nc2ccc(C(=O)OCCC)cc2)c(O)c2ccccc21,"activity change, negative = cytotoxicity",C33A,-0.0211% [at 11.6 µM]
same,"activity change, negative = cytotoxicity",CAOV3,20.9% [at 11.6 µM]
same,"activity change, negative = cytotoxicity",CASKI,4.2% [at 11.6 µM]
same,"activity change, negative = cytotoxicity",Es-2,9.25% [at 11.6 µM]
same,"activity change, negative = cytotoxicity",HeLa,18.5% [at 11.6 µM]
C=C[C@H]1CN2CC[C@H]1C[C@@H]2[C@@H](O)c1ccnc2ccccc12,Potency,C33A,inactive
same,Potency,CAOV3,inactive
same,Potency,CASKI,inactive
same,Potency,Es-2,inactive
same,Potency,HeLa,inactive
C=C1[C@@H]2CC[C@@]3(C)[C@H](c4ccoc4)OC(=O)C[C@]13O[C@H]1CC(=O)C(C)(C)[C@H](C(OC(C)=O)C(=O)OC)[C@]12C (some centres not stated),Potency,C33A,inactive
same,Potency,CAOV3,inactive
same,Potency,CASKI,inactive
same,Potency,Es-2,inactive
same,Potency,HeLa,inactive
CC(CCc1ccc(O)cc1)O[C@@H]1O[C@H](CO[C@H]2OC[C@](O)(CO)[C@H]2O)[C@@H](O)[C@H](O)[C@H]1O (some centres not stated),Potency,C33A,inactive
same,Potency,CAOV3,inactive
same,Potency,CASKI,inactive
same,Potency,Es-2,inactive
same,Potency,HeLa,inactive
CCCCCOc1cc2c(cc1-c1cc(/C=C/C(=O)O)ccc1O)C(C)(C)CCC2(C)C,Potency,C33A,inactive
same,Potency,CAOV3,inactive
same,Potency,CASKI,inactive
same,Potency,Es-2,inactive
same,Potency,HeLa,inactive
CCc1c(C(=O)C(N)=O)c2c(OCC(=O)OC)cccc2n1Cc1ccccc1,Potency,C33A,inactive
same,Potency,CAOV3,inactive
same,Potency,CASKI,inactive
same,Potency,Es-2,inactive
same,Potency,HeLa,inactive
CO[C@@H]1[C@H](O)[C@@H](O[C@@H]2C[C@H]3CC[C@@H]4C(CC[C@]5(C)[C@@H](C6=CC(=O)OC6)CC[C@]45O)[C@@]3(C)[C@H](O)C2)O[C@H](C)[C@@H]1O[C@@H]1O[C@H](CO)[C@@H](O)[C@H](O)[C@H]1O (some centres not stated),outcome,NIH3T3,inactive [at 17.4 µM]
same,Potency,C33A,199 nM (active)
same,Potency,CASKI,1260 nM (active)
same,Potency,Es-2,398 nM (active)
same,Potency,HeLa,562 nM (active)
COC(=O)[C@@]12C(=O)C(C)C(=O)[C@]1(C)C(C)=C[C@H]1[C@]3(C=O)CC[C@H](OC(C)=O)C(C)(C)[C@H]3CC[C@@]12C (some centres not stated),Potency,C33A,inactive
same,Potency,CAOV3,inactive
same,Potency,CASKI,inactive
same,Potency,Es-2,inactive
same,Potency,HeLa,inactive
COC(=O)C1(C)CCC(O)C2(C)c3c(O)cc(C(C)C)cc3C(O)C(OC(C)=O)C12 (configuration not stated),Potency,C33A,inactive
same,Potency,CAOV3,inactive
same,Potency,CASKI,inactive
same,Potency,Es-2,inactive
same,Potency,HeLa,inactive
COC1CC(OC2CCC3(C)C(CCC4C3CCC3(C)C(C5=CC(=O)OC5)C(OC(C)=O)CC43O)C2)OC(C)C1OC1OC(CO)C(O)C(O)C1O (configuration not stated),outcome,NIH3T3,inactive [at 17.4 µM]
same,Potency,C33A,3160 nM (active)
same,Potency,HeLa,2820 nM (active)
CN[C@H]1[C@H](O)[C@H](O[C@@H]2[C@@H](O)[C@H](O[C@H]3O[C@H]([C@H](C)O)[C@@H](O)[C@H](O)[C@H]3N)[C@@H](N)C[C@H]2N)OC[C@@]1(C)O,Potency,C33A,inactive
same,Potency,CAOV3,inactive
same,Potency,CASKI,inactive
same,Potency,Es-2,inactive
same,Potency,HeLa,inactive
CCN1C[C@]2(OC(=O)c3ccccc3NC(C)=O)CC[C@H](OC)[C@@]34[C@@H]2C[C@@H]([C@@H]13)[C@@]1(O)C[C@H](OC)[C@H]2C[C@@H]4[C@]1(O)[C@H]2OC,outcome,NIH3T3,inactive
same,Potency,C33A,inactive
same,Potency,CASKI,inactive
same,Potency,Es-2,inactive
same,Potency,HeLa,inactive
C[C@H]1O[C@@H](O[C@H]2C[C@@H](O)[C@]3(CO)C4C(CC[C@]3(O)C2)[C@@]2(O)CC[C@H](C3=CC(=O)OC3)[C@@]2(C)C[C@H]4O)[C@@H](O)[C@@H](O)[C@H]1O (some centres not stated),outcome,NIH3T3,inactive [at 17.4 µM]
same,Potency,C33A,398 nM (active)
same,Potency,CAOV3,562 nM (active)
same,Potency,Es-2,355 nM (active)
same,Potency,HeLa,562 nM (active)
CCCSP(=O)(OCC)SCCC,Potency,C33A,inactive
same,Potency,CAOV3,inactive
same,Potency,CASKI,inactive
same,Potency,Es-2,inactive
same,Potency,HeLa,inactive
COC(=O)C1(C)CCC(O)C2(C)c3cc(O)c(C(C)C)cc3C(O)C(OC(C)=O)C12 (configuration not stated),Potency,C33A,inactive
same,Potency,CAOV3,inactive
same,Potency,CASKI,inactive
same,Potency,Es-2,inactive
same,Potency,HeLa,inactive
COc1cc2c(cc1OC)[C@@]13CCN4CC5=CCO[C@H]6CC(=O)N2[C@H]1[C@H]6[C@H]5C[C@H]43,Potency,C33A,inactive
same,Potency,CAOV3,inactive
same,Potency,CASKI,inactive
same,Potency,Es-2,inactive
same,Potency,HeLa,inactive
Cn1ncnc1COc1nn2c(-c3c(F)cccc3F)nnc2cc1C1CCC1,Potency,C33A,inactive
same,Potency,CASKI,inactive
same,Potency,Es-2,inactive
same,Potency,HeLa,inactive
COc1c(C(C)C)cc2c(c1O)[C@@]1(C(=O)O)CCCC(C)(C)C1CC2 (some centres not stated),Potency,C33A,inactive
same,Potency,CAOV3,inactive
same,Potency,CASKI,inactive
same,Potency,Es-2,inactive
same,Potency,HeLa,inactive
COC1CC(O[C@H]2CC[C@]3(C=O)C4CC[C@]5(C)[C@@H](C6=CC(=O)OC6)CC[C@]5(O)[C@@H]4CC[C@]3(O)C2)OC(C)C1O[C@@H]1O[C@H](CO)[C@@H](O)[C@H](O)[C@H]1O (some centres not stated),outcome,NIH3T3,inactive [at 17.4 µM]
same,Potency,C33A,141 nM (active)
same,Potency,CAOV3,501 nM (active)
same,Potency,Es-2,355 nM (active)
same,Potency,HeLa,355 nM (active)
CC(=O)OC1CC(O)C2(C)C(CC(OC(C)=O)C3(C)C2CCC2(C)C(c4ccoc4)C(=O)C4OC423)C1(C)C (configuration not stated),Potency,C33A,inactive
same,Potency,CAOV3,inactive
same,Potency,CASKI,inactive
same,Potency,Es-2,inactive
same,Potency,HeLa,inactive
CN1C(=O)c2ccccc2NC(=O)C1Cc1ccccc1 (configuration not stated),Potency,C33A,inactive
same,Potency,CAOV3,inactive
same,Potency,CASKI,inactive
same,Potency,Es-2,inactive
same,Potency,HeLa,inactive
CC1C/C=C/C(O)C(O)CC/C=C/c2cc(O)cc(O)c2C(=O)O1 (configuration not stated),Potency,C33A,inactive
same,Potency,CAOV3,inactive
same,Potency,CASKI,inactive
same,Potency,Es-2,inactive
same,Potency,HeLa,inactive
